Screens (PubChem)
The sample as a whole holds a higher share of hits than the screen did.
Tb PYK inh – blocks Trypanosoma brucei pyruvate kinase; AID 624173; actives 0.12% (n = 410,000); TbPYK enzyme, Kinase-Glo Plus ATP luminescence, 45 min; Potency, µM (titrated, usually from 76.8 µM), for the others: top-dose activity, negative = inhibition, usual class: inhibitors; further: potency means the concentration at half of the fitted maximal effect; on the % scale 0 is the no-effect control and ±100 the full control effect; nearly all actives have a fitted effect of over 50% in size
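Enzyme and substrate buffer are dispensed first and compound is pin-transferred. ADP at 130 uM final then starts the reaction, which runs 45 min at room temperature. Detection reagent is added for 10 min before luminescence is imaged.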
LmPK inh – LmPK (Leishmania mexicana) enzyme inhibition; Potency, µM (top dose mostly 57.5 µM), inactives show at the highest dose activity change, negative = inhibition, usual class: inhibitors; actives 0.37% (n = 290,000); purified LmPK, Kinase-Glo ATP luminescence, 1 h; Q27686; further: potency means the concentration at half of the fitted maximal effect; on the % scale 0 is the no-effect control and ±100 the full control effect
Target sequence (Q27686 whole entry, looked up): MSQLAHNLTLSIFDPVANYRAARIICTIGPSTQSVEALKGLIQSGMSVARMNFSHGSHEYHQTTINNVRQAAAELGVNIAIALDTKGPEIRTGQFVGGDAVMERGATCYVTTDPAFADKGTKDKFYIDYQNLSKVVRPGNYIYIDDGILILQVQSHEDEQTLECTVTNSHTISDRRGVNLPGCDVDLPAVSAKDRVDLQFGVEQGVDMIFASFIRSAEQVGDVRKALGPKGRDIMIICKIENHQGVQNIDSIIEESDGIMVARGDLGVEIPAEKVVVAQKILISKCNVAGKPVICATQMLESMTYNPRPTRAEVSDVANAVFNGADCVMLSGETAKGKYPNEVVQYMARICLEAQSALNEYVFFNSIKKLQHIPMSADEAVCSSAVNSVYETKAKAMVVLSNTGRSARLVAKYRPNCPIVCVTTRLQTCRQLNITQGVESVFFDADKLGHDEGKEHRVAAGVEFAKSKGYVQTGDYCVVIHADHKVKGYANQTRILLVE
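Purified LmPK (0.1 nM) with 0.5 mM PEP and 0.1 mM ADP in imidazole buffer pH 7.2 with MgCl2/KCl, 1 h at room temperature. ATP formed was read by luciferase luminescence and normalized to no-enzyme and uninhibited controls.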
Shiga inhibitor – blocks Shiga toxin action in Vero cells. inhibition, % at 38.7 µM. actives 9.2% (n = 290,000). Vero cells, Shiga toxin protein synthesis inhibition reporter; in the data active means inhibition mostly above about 28%, no sharp cut-off; inactive means mostly below about 43%; further: 0% is about no effect
CHX counter – counter-screen hit for Shiga toxin inhibitors, cycloheximide. AID 2314. max response, %. cell reporter, cycloheximide protein synthesis inhibition counterscreen. actives 12% (n = 300,000); in the data active means max response mostly above about 13%, no sharp cut-off; inactive means mostly below about 14%; further: read at 38.3 µM for the half of the compounds with a filed dose; 0% is about no effect
RE007 growth inh – less growth of the S. pombe RE007 Vpr strain; S. pombe RE007 Vpr strain, BacTiter-Glo ATP luminescence, 24 h; Potency, µM (titrated, usually from 92.2 µM), for inactives: at the top dose activity change, negative = less growth, actives largely listed as inhibitors; actives 0.21% (n = 360,000); AID 651644; active means well fitted falling curve with a large enough effect; inconclusive means small, poorly fitted or top-dose-only effect; inactive means no such curve, though single readings can be large or run the other way; further: potency means the concentration at half of the fitted maximal effect; on the % scale 0 is the no-effect control and ±100 the full control effect; nearly all actives have a fitted effect of over 50% in size
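Fission yeast RE007 carrying one integrated HIV-1 vpr copy, seeded at OD 0.01 in PMG+AL medium with 23 nL pinned compound. Grown 24 h at 30 degrees; viability read by BacTiter-Glo luminescence after 5 min.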
Giardia FBPA inh – blocks Giardia fructose-bisphosphate aldolase activity | A8B2U2 | purified Giardia FBPA | Potency, µM (highest dose often 59.6 µM), inactives show at the top dose activity, negative = inhibition, actives largely listed as inhibitors | actives 0.71% (n = 290,000) | AID 2451; further: potency means the concentration at half of the fitted maximal effect; on the % scale 0 is the no-effect control and ±100 the full control effect; nearly all actives have a fitted effect of over 55% in size
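Giardia FBPA (40 nM reagent) was preincubated 10 min at RT with compound (up to 57.5 uM final), then substrate plus GAPDH/TPI/NAD/arsenate coupling system with diaphorase/resazurin was added; resorufin fluorescence (525/598 nm) was read after 20 min.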
An asterisk follows results filed as active; ? = inconclusive; nt = no result shown. Unless noted, the call rests on the fitted dose curve; in most records, active means well fitted curve in the direction sought with a large enough effect; inconclusive means small, poorly fitted or top-dose-only effect, or another doubt; inactive means no such curve, though single readings can be large; an effect the other way counts as inactive or inconclusive.

SMILES	Tb PYK inh	LmPK inh	Shiga inhibitor	CHX counter	RE007 growth inh	Giardia FBPA inh
COC(=O)c1ccc(C(=O)Nc2nc3cc(N)c(C)cc3s2)cc1	1%	7%	18	-1	6%	2%
Nc1ncnc2c1ncn2[C@@H]1O[C@H](C(=O)Nc2ccc(C(=O)N3CCCCC3)cc2)[C@@H](O)[C@H]1O	6%	nt	nt	nt	1%	nt
COc1cccc(NC(=O)CSc2ccccn2)c1	-22%	-3%	70*	62*	11%	-2%
Cc1nn(CC(=O)NCCCN2CCCC2=O)c(C)c1[N+](=O)[O-]	-8%	nt	nt	nt	13%	nt
CC1CC(C(F)(F)F)n2nc(C(=O)O)cc2N1 (stereo unspecified)	4%	-5%	-22	-2	5%	-5%
CCOc1ccc(NCCC(O)c2ccc(F)cc2)cc1 (stereo unspecified)	-4%	-3%	22	23*	-1%	16%
O=C(N/N=C/c1cccs1)c1cccc(NC(=O)c2ccccc2Cl)c1	-3%	3%	28	18*	9%	1%
O=C(N/N=C\c1ccc2c(c1)OCO2)c1cncc(Br)c1	0%	-3%	60*	23*	2%	-7%
CN(CC(=O)Nc1ccc(Cl)cc1)C(=O)CNC(=O)c1ccc(Br)o1	-2%	nt	nt	nt	-8%	nt
COC(=O)c1sccc1N/N=C/c1cccc(OC)c1O	1%	-20%	50	19*	nt	0%
COc1ccc2cc(CCNS(=O)(=O)c3ccc(C)cc3)c(=O)[nH]c2c1	3%	nt	nt	nt	nt	nt
O=C(CSc1ncccc1C(=O)O)c1cccc(C(F)(F)F)c1	-3%	5%	39	22	-8%	14%
Cc1ccc(F)c(NC(=S)Nc2cccc3ccccc23)c1	nt	-10%	58*	36*	nt	?
CCc1ccc(CN(C)C(=O)c2cc(COc3cccc(C(F)(F)F)c3)on2)nc1	-1%	2%	39	14	-7%	3%
CN1CCN(/N=C/c2ccc(Br)cc2)CC1	3%	7%	55	47*	-14%	2%
CC(CC(=O)Nc1ccc2c(c1)OCCO2)c1ccccc1 (stereo unspecified)	-7%	3%	55*	42*	20%	-9%
COc1ccc(-c2nnc(NC(=O)c3ccc(S(=O)(=O)N4CCCc5ccccc54)cc3)o2)cc1	-6%	0%	-1	1	-14%	28%
COc1ccc(/C=N/Nc2nnc(C)n2N)cc1OC	1%	-1%	-5	11	-22%	22µM*
COc1cccc(C(=O)OCCN2CCOCC2)c1	-11%	-2%	21*	16	1%	-13%
Cc1ccccc1NC(=S)N/N=C/c1ccc(O)cc1O	-15%	0%	100*	41*	9%	20%
CC(=O)Nc1ccc(-c2csc(Nc3ncccn3)n2)cc1	1%	-2%	81*	33*	15%	1%
Cc1ccc(-c2cc(C(=O)N3CCCCCC3)no2)cc1	-18%	-3%	102*	48*	-27%	5%
Cc1ccc(CS(=O)(=O)Cc2ccc(C(=O)NCCc3ccc(Cl)cc3)o2)cc1	-9%	nt	nt	nt	nt	nt
CC(C)CCNC(=O)c1onc(CSc2nc3ccccc3[nH]2)c1C(=O)NCCC(C)C	2%	8%	12	1	-4%	-17%
Cc1ccc(-n2nnnc2CCl)cc1	-5%	-2%	-10	-2	16%	-15%
CN(C)CCCN(C(=O)c1ccc(C(=O)c2ccccc2)cc1)c1nc2cc3c(cc2s1)OCCO3	1%	0%	19	-3	13%	nt
O=C(CCSc1ccccc1Cl)Nc1cccc([N+](=O)[O-])c1	-2%	0%	73*	45*	26%	-5%
Nc1nnc(COc2ccc(Br)cc2Br)s1	-5%	-1%	92*	21*	-7%	5%
COCCN(C(=S)Nc1cccc(OC)c1)C(C)c1cccs1 (stereo unspecified)	-5%	1%	9	15*	3%	-13%
